Results taken from ChEMBL document CHEMBL4513216, “Probing the Open Global Health Chemical Diversity Library for Multistage-Active Starting Points for Next-Generation Antimalarials” (ACS Infect Dis, 2020).
Out of some 69,000 compounds screened, about 8,600 (12%) showed an effect of 50% or more. This is one part of a sample in which strong results are shown more often than they occur.

Test system: Plasmodium berghei
Test: Screen against P. berghei liver stage (PbLuc), transformed with Luciferase, at 10uM
Assay type: functional, HepG2
Conditions: tested at 10 uM

| Structure (SMILES) | INHIBITION |
| --- | --- |
| COc1ncc(NCc2cc(C#N)cs2)cc1C(N)=O | 11.4% |
| Cc1c(NC(C)C(C)C)cccc1C(=O)NCc1cnn(C)c1 (stereo unspecified) | 29.3% |
| O=C(Nc1nc[nH]n1)c1cc(-c2ccc(F)cc2)n[nH]1 | 16% |
| CC(C)C(=O)NCCCNC(=O)Nc1cc(-c2ccccc2)ns1 | -89.2% |
| CCS(=O)(=O)N1C[C@H]2CC[C@](O)(c3ccc(C)cc3)[C@H]2C1 | -2.11% |
| CC(C)N1CCC(CC(=O)N(C)CC(=O)c2ccc(O)cc2)CC1 | 1.98% |
| c1ccc(-c2noc(CN3CCC(c4ccn[nH]4)CC3)n2)cc1 | 35.1% |
| CN(C)CCN1C(=O)CCC12CCN(C(=O)CC1CC1)CC2 | -12.2% |
| Cc1ccc(-c2nc3c([nH]2)CCNC3C(=O)O)c2cccnc12 (stereo unspecified) | -6.83% |
| O=C1CC2(CCCCN2C(=O)c2cccs2)CN1CC1CC1 (stereo unspecified) | 11.2% |
| OC1(c2ccc(F)cc2)CCN(Cc2ccccc2N2CCCC2)CC1 | 43.4% |
| Cc1cnc(N2CCCn3c(nnc3Cn3cccn3)C2)nc1 | 16.9% |
| Cc1cnc(N2CCC[C@@H]3CN(CC(=O)N(C)C)C[C@@H]32)nc1 | 52.3% |
| Cc1cc(CC2COc3ccccc3C2)cnc1N (stereo unspecified) | 75.1% |
| CCCS(=O)(=O)N1CCOC2(CCCN(c3ccccn3)C2)C1 (stereo unspecified) | 11.4% |
| CC(=O)NCC(=O)N1CCc2[nH]c(-c3ccccc3)nc2C1 | 43% |
| Fc1cnc(N2CCN3C[C@H](Oc4cncnc4)C[C@H]3C2)nc1 | 56.4% |
| CN1CCN([C@@H]2CCN(C3CCOC3)[C@H]2Cc2cnn(C)c2)CC1 (stereo partly specified) | 24.9% |
| Cc1cc(N(C)C)nc(NCCn2cccn2)n1 | -24.4% |
| Cc1ccc(O[C@@H]2C[C@H]3CN(Cc4nccn4C)CCN3C2)cc1 | -15.7% |
| CN(C)C(=O)c1cc2c(nc1NCC1CC1)CCN(CC1CC1)CC2 | 38.2% |
| CN1CCOCC12CCN(c1ccc(C#N)cc1)CC2 | -15.3% |
| Cc1sc(Br)cc1S(=O)(=O)NCCN | 45% |
| O=C(NCCn1cc(Cl)cn1)C1CCN(C(=O)C2CC2)CC1 | 2.55% |
| CCS(=O)(=O)N1CCC2(CCN(Cc3nccs3)CC2)CC1 | 26.5% |
| c1ccc(CN2CCN(c3ccc4nncn4n3)CC2)nc1 | 7.67% |

| Structure (SMILES) | INHIBITION |
| --- | --- |
| COc1cccc2c1OCC(NCc1cnn(-c3ccccc3F)c1)C2 (stereo unspecified) | 53.8% |
| Cc1nc2ccccn2c1CN1C[C@@H](CN(C)CCO)[C@@H](CO)C1 | 29% |
| Cc1cnn(CCC(=O)NC2CCc3nc(C)cn3C2)c1 (stereo unspecified) | 5.9% |
| Cn1ncc(N2CCC(CNC3Cc4ccccc4C3)C2)cc1=O (stereo unspecified) | 58.7% |
| O=C(c1cnnn1-c1ccccc1)N1CCCC(c2ccn[nH]2)C1 (stereo unspecified) | 12.9% |
| CC(C)CC(NCc1ccsc1)c1ccccn1 (stereo unspecified) | 44.6% |
| O=C(CC1CCCC1)N1C[C@@H]2CN(Cc3ccoc3)CCO[C@@H]2C1 | 34.6% |
| CCCOC1CCCN(c2nc(CC)nc3c2cnn3C)C1 (stereo unspecified) | 7.77% |
| O=C(O)c1cn(CC2CCCN(c3ccc4ccccc4n3)C2)nn1 (stereo unspecified) | 46.6% |
| CC(C)N1CCc2ncn(C(C)C)c2C1C(=O)NCCN1CCCC1 (stereo unspecified) | 30.5% |
| Cc1ccc(CNCCN2CCOCC2)o1 | 5.34% |
| CN1CCN(C(CNC(=O)CCn2cccn2)c2cccs2)CC1 (stereo unspecified) | 31.2% |
| O=C(NCc1cccs1)c1[nH]nc2c1CS(=O)(=O)CC2 | -22.3% |
| c1ccc(Sc2ccc3c(c2)OCO3)c(CNC2=NCCN2)c1 | 87.1% |
| COc1ccc(-c2cnc(CN3CCCC3Cn3cccn3)o2)cc1 (stereo unspecified) | -21.8% |
| CC(=O)c1cnc(N(C)Cc2cc(C)cc(C)n2)nc1C | 28.5% |
| Cc1cnc(C(NC(=O)NCC2(CO)CC2)C2CC2)s1 (stereo unspecified) | 22.8% |
| O=C(c1ccsc1)N1CC[C@H]2C[C@@H](c3nnc(C4CC4)o3)O[C@@H]2C1 | -1.64% |
| O=C(NCCC1CC1)NCc1cccc(-n2ccnc2)c1 | 21.6% |
| N#Cc1ccc(CS(=O)(=O)NC(=O)COc2ccc3c(c2)CCC3)cc1 | -57.66% |
| O=C(c1cnccn1)N1CC[C@H]2[C@@H]1CCC(=O)N2c1cccnc1 | 22.9% |
| O=C(Cc1cccs1)NCC1(O)CCc2ccccc2C1 (stereo unspecified) | 37.4% |
| Fc1ccccc1CNc1ccnc(C2CCNCC2)c1 | 26.7% |
| CCc1nc(C2CCCN2Cc2cc(=O)n(C)c(=O)n2C)no1 (stereo unspecified) | -27.9% |
| COCC(=O)N1C[C@H]2CNC[C@@]2(C(=O)NCc2snnc2C)C1 | -21.8% |
| Cc1cccc(C)c1Nc1noc2c1CN(C(=O)c1ccn(C)n1)CC2 | 30.35% |

| Structure (SMILES) | INHIBITION |
| --- | --- |
| CCc1nc(N)sc1C(=O)N1CCCC(COc2cccc(C)c2)C1 (stereo unspecified) | -24.8% |
| CC(C)(C)CC(=O)N1C[C@H]2CCN[C@H]2C1 | 46.4% |
| COc1ccc(-c2nc(CCNC(=O)NC3CCC(O)CC3)co2)cc1 (stereo unspecified) | 50.6% |
| Cc1cc(C)n(C2CCN(c3ncnc4c3CCNCC4)C2)n1 (stereo unspecified) | 42.1% |
| Cn1cccc1C(=O)NCc1cn2c(n1)CN(c1ncccn1)CC2 | -0.453% |
| COCc1nn(C(C)C)c2c1CCN(Cc1ccc(C)o1)C2 | 58.8% |
| Cc1ccc(F)c(S(=O)(=O)NCc2[nH]ncc2Br)c1 | 52.9% |
| CCc1nc(CN(C)CC(=O)NC(C)C)cs1 | 14.8% |
| Cn1ccnc1CN1CCCN(C(=O)c2ccc3[nH]cnc3c2)CC1 | 21% |
| O=C(CCc1nc2cc(Br)cnc2[nH]1)NCc1cccnc1 | -2.92% |
| CCc1nc(CN2CCCN(c3ncnc4ccsc34)CC2)no1 | 91.1% |
| COc1ccc2c(c1)nc1n2[C@@H](CNC(=O)c2ccccn2)COC1 | 7.53% |
| CC(=O)Nc1cccc(-c2ccccc2CCN)c1 | 71.3% |
| CC1CCc2nc(NS(=O)(=O)c3cnn(C)c3)sc2C1 (stereo unspecified) | 33.4% |
| CC(=O)N1[C@H](CN(C)C)C[C@@H]2CN(C(=O)c3ccno3)CC[C@@H]21 | 17.4% |
| CN(C)CCn1c2c(ccc1=O)CC(NCc1cnn(C)c1)CC2 (stereo unspecified) | 31.2% |
| O=S(=O)(NCC(O)c1ccoc1)c1ccc(Cl)s1 (stereo unspecified) | 46.1% |
| CCNC(=O)CN1CCN(c2cc(C)nc(-c3ccncc3)n2)CC1 | 48.1% |
| Fc1ccc(C2(CNCCc3cccs3)CCOC2)cc1 (stereo unspecified) | 63.1% |
| Cc1ccc(CNCC2Cn3nncc3CO2)s1 (stereo unspecified) | 54.8% |
| CCOCCN1CCN(Cc2cccc(C(=O)N(C)C)c2)CC1CC (stereo unspecified) | 25.6% |
| COC(=O)[C@H](CCSC)NC(=O)Cc1c(C)nn(-c2ccccc2)c1C | 5.58% |
| Cc1ccc(-c2nn(C)c(C(=O)O)c2Br)cc1 | 62.8% |
| Cc1ccn(CCNC(=O)C2CCN(S(=O)(=O)c3ccc(F)cc3)C2)n1 (stereo unspecified) | 3.91% |
| COCCNC(=O)Nc1cccc2c1CCN(S(C)(=O)=O)C2 | 65.4% |
| Cc1ccc(-c2ncc(C(=O)NCCNC(=O)C(C)C)s2)c(C)c1 | -10.9% |

| Structure (SMILES) | INHIBITION |
| --- | --- |
| Cc1nc(S(=O)(=O)N2CCSC3(CCCCC3)C2)cn1C | -12.1% |
| CC(=O)N[C@@H]1CN(Cc2oc3ccccc3c2C)C[C@H]1c1ccc(C)o1 | 37.7% |
| Cc1ccc2c(c1)[C@@H](CC(=O)N1CCOCC1)CCO2 | 14.5% |
| Cc1nc(C2CCCN(C(=O)CCCn3cccn3)C2)no1 (stereo unspecified) | 53.5% |
| CCCc1nc(N2CCCCC2)c2c(n1)c(C)nn2CC | 11.7% |
| CC(C)c1noc(CCCC(=O)N2CCN(Cc3cccnc3)CC2)n1 | -40.2% |
| CC1(C)CN=C(N2CCN(CC3CCOC3)CC2)S1 (stereo unspecified) | 32% |
| Cc1cc(NC(=O)c2ccc(CN3CC[C@H](O)C3)cc2)ccc1F | 90.3% |
| CO[C@@H]1CCC[C@@H](N(C)C(=O)c2cc(F)ccc2F)[C@H]1O | -10.4% |
| CCn1cnnc1CN(C)Cc1nc(-c2cc(OC)ccc2F)oc1C | 50.4% |
| Cc1ccccc1-c1noc(-c2ccc(N(C)C3CCOCC3)nc2)n1 | 83.2% |
| Cn1ccnc1CN1CCC2(CC(=O)N(c3ccsc3)C2)C1 (stereo unspecified) | 53.2% |
| CC1c2ncc(COCC3CCOCC3)n2CCN1Cc1cccnc1 (stereo unspecified) | 12.1% |
| Cn1cc(C(=O)NCC(Cc2cccc(F)c2)N2CCCCC2=O)nn1 (stereo unspecified) | 6.83% |
| Cc1cnn(CC2CN(c3cnc4ccccc4n3)CCO2)c1 (stereo unspecified) | 16.2% |
| CCCC1COCCN1Cc1ccc(S(=O)(=O)NC)cc1 (stereo unspecified) | -6.39% |
| CC(NC(=O)c1cccs1)C(=O)Nc1cccnc1N1CCCCC1 (stereo unspecified) | -36.3% |
| CN(CC(O)CO)c1nc(-c2cccnc2)nc2c1CCNC2 (stereo unspecified) | 26.1% |
| Cc1ccc(C(=O)O)cc1-c1cccc2c1CCNC2 | 15.8% |
| COCCNc1ccc(CNCc2cnc3nc(C)cc(C)n23)cc1 | -45.7% |
| O=C(NCCCc1ccncc1)C1CCCN(Cc2ccco2)C1 (stereo unspecified) | 19.5% |
| COCCCN(Cc1ccccc1Cl)C1CCS(=O)(=O)C1 (stereo unspecified) | 33.4% |
| Cc1nc2ccccn2c1CC(=O)N[C@@H]1CC[C@@H](N2CCCC2)[C@@H]1O | -6.92% |
